The source of these data is PubChem BioAssay AID1903 (Southern Research Specialized Biocontainment Screening …, 2009).

Out of some 310,000 compounds screened, about 1,200 (0.39%) were called active. The list is a sample of the results. Results with a measured potency or affinity are listed apart. A number with no mark means an inactive call. No rule for the calls is given here.

This assay deals with Large T antigen (Simian virus 40) (UniProt P03070). Put plainly: SV40 large T antigen inhibitors, biochemical (AID 1903). As to conditions: SV40 large T antigen ATPase/helicase inhibition assay; at 20 µM; stronger effect = higher value.
Large T antigen (Simian virus 40), sequence (P03070 whole entry, looked up): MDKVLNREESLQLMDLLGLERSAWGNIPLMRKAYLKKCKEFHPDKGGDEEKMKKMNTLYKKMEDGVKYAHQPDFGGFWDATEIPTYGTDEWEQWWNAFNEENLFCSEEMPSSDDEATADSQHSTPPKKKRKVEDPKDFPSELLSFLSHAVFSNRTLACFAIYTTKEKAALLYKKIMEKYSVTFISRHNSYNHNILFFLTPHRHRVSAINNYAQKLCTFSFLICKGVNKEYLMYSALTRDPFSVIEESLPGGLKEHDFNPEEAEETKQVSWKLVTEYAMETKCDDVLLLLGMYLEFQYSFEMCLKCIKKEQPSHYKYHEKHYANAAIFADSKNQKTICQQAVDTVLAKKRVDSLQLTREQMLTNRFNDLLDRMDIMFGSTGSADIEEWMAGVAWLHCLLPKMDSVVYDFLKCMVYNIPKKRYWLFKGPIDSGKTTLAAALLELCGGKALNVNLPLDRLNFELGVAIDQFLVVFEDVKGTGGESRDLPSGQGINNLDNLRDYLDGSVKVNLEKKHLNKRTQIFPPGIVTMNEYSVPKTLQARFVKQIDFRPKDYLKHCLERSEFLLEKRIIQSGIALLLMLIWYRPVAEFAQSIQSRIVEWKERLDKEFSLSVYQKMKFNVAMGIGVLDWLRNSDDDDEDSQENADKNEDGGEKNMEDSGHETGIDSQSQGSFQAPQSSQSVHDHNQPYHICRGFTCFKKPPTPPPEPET
For the compound `Cc1c(C(=O)/C=C/N(C)C)nnn1-c1ccc(F)c(Cl)c1`, the inhibition was 10.7%. With `CC(NS(=O)(=O)c1ccc(Br)cc1)C(N)=O` (stereo not given), the inhibition is 3.6%. The figure for `COc1ccc(/C=N/NC(=O)c2cccc(Br)c2)cc1CN1CCOCC1` is 4.55%. `Cc1c(Cl)c([N+](=O)[O-])nn1Cc1ccc(C(=O)N/N=C\c2cccc(Br)c2)o1`: the inhibition was -0.98%. As for `COc1ccc(/C=N/NC(=O)c2ccc(N)cc2)cc1Cn1cc([N+](=O)[O-])cn1`, the figure is -3.89%; as for `COc1ccc(/C=N/NC(=O)c2ccccc2O)cc1Cn1cc([N+](=O)[O-])cn1`, 12.7%. The figure for `COc1ccc(/C=N/NC(=O)c2ccncc2)cc1CN1CCOCC1` is 14.2%. Turning to `COc1ccc(/C=N/NC(=O)c2ccc(Cn3cc([N+](=O)[O-])cn3)o2)cc1O`, the inhibition is 17.9%.

With `COc1cc(/C=N\NC(=O)c2ccc(Cn3cc(Br)c([N+](=O)[O-])n3)o2)cc(OC)c1O`, the inhibition is 32.8%. Consider `Cc1c(Cl)c([N+](=O)[O-])nn1Cc1ccc(C(=O)N/N=C\c2ccccn2)o1`, for which the inhibition is 6.44%. Turning to `Cc1ccc([N+](=O)[O-])c(C(=O)N/N=C/c2cccnc2)c1`, the inhibition was 13.6%. Regarding `O=[N+]([O-])c1cccc(/C=N/N2CCN(Cc3ccccc3)CC2)c1`, the inhibition was 16.1%. As for `CN1CCOc2ccc(S(=O)(=O)NCCc3ccc(Cl)cc3)cc21`, the figure is 4.83%. The figure for `CC(Oc1ccc(Br)cc1)C(=O)NCC(c1cccs1)N1CCOCC1` (stereo not given) is 0.98%. As for `O=C(NNc1ccc([N+](=O)[O-])cc1)C1C2CCCCC21` (stereo not given), the figure is 2.05%; as for `CC1CCN(S(=O)(=O)c2cccc(C(=O)N(Cc3ccccc3)c3ccccn3)c2)CC1`, 6.8%; as for `CN(C)/C=C(\C#N)C(=O)Nc1ccc(F)cc1`, -1.08%. On to `CN(C)/C=C(\C#N)C(=O)Nc1ccc(F)c(Cl)c1`, for which the inhibition was 14.7%. `COc1ccc(C)cc1NC(=O)c1ccc2c(O)c(S(=O)(=O)c3ccccc3)c(=O)[nH]c2c1`: the inhibition was 13.8%. For the compound `CC(C)(C)c1ccc(OCC(O)CSc2ncn[nH]2)cc1` (stereo not given), the inhibition is 3.06%. As for `COc1ccc2c(c1)C(=O)c1ccccc1CO2`, the figure is 10.1%; as for `COc1ccc2c(c1)C(=O)CC(c1ccccc1F)O2` (stereo not given), 15.3%. `O=C1C2C3C=CC(CO)(O3)C2C(=O)N1c1ccccc1-c1ccccc1` (stereo not given): the inhibition is 13.7%. The figure for `CCN(CC)C(=O)c1c(-c2ccccc2)oc2ccc(O)cc12` is 13.9%; for `O=C(O)c1c(-c2ccccc2)oc2ccc(O)cc12` it is 15%.

One may read the inhibition as the drop in the measured response relative to a control, in per cent.
